Measured values taken from PubChem BioAssay (EPA / NIEHS).
“And” between values parts separate entries of the source, which are not always exact repeats. Equal values may be shown once. The source made the active and inactive calls. Rule for the calls: active = hit-call score of the fitted dose curve at least 0.9, where 1 is the maximum; inactive = score below 0.9.

How the values were obtained:
[1] = read-out: Interleukin-8 (IL8), CXCL8 (gene 3576); test: BSK_KF3CT_IL8: BioMAP Diversity Plus: KF3CT Assay for Interleukin-8 (IL8) Biomarker Activity (AID 2284254); conditions: primary human keratinocytes with fibroblasts
How it was run: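 Using parallel SRB-stained cultures to flag overt toxicity, the study quantified IL-8 by ELISA in human keratinocyte–foreskin fibroblast co-cultures 24 h after dosing, with DMSO as negative control and baseline.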

[2] = read-out: Plasminogen activator inhibitor-1 (PAI1), SERPINE1 (gene 5054); test: BSK_MyoF_PAI1: BioMAP Diversity Plus: MyoF Assay for Plasminogen activator inhibitor-1 (PAI1) Biomarker Activity (AID 2284256); conditions: primary human lung fibroblasts
How it was run: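 In this multiplexed primary-cell system, fibroblasts from human lung received compound for 24 h before ELISA detection of PAI-1; overt toxicity was checked by SRB (0.1%, TCA-fixed, 560 nm) in parallel wells.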

CD69, CD69 (gene 969) = test: BSK_IMphg_CD69: BioMAP Diversity Plus: IMphg Assay for CD69 Biomarker Activity (AID 2284257); conditions: primary human endothelial cells with macrophages
How it was run: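 Readout is ELISA for CD69 in primary human venular endothelial cell/macrophage co-culture, taken at 24 h post-dosing. SRB staining of parallel cultures gauged overt cytotoxicity; signal increase versus DMSO defined activity.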

[3] = read-out: Eotaxin 3, CCL26 (gene 10344); test: BSK_BF4T_Eotaxin3: BioMAP Diversity Plus: BF4T Assay for Eotaxin 3 Biomarker Activity (AID 2284258); conditions: primary human bronchial epithelial cells with fibroblasts
How it was run: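 ELISA measurement of Eotaxin-3 after 24 h chemical exposure in a bronchial epithelial/dermal fibroblast co-culture, with DMSO as baseline. Parallel SRB staining (0.1% SRB after 10% TCA fixation, 560 nm) flagged overt cytotoxicity.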

[4] = read-out: Monocyte Chemoattractant Protein-1 (MCP1), CCL2 (gene 6347); test: BSK_BF4T_MCP1: BioMAP Diversity Plus: BF4T Assay for Monocyte Chemoattractant Protein-1 (MCP1) Biomarker Activity (AID 2284259); conditions: primary human bronchial epithelial cells with fibroblasts
How it was run: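 MCP-1 ELISA readout taken 24 h after dosing in the BF4T system (bronchial epithelial cells plus dermal fibroblasts). Parallel SRB total-protein staining flagged cytotoxicity; DMSO served as baseline, positive fitting direction.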

[5] = read-out: Intercellular Adhesion Molecule 1 (ICAM1), ICAM1 (gene 3383); test: BSK_BF4T_ICAM1: BioMAP Diversity Plus: BF4T Assay for Intercellular Adhesion Molecule 1 (ICAM1) Biomarker Activity (AID 2284260); conditions: primary human bronchial epithelial cells with fibroblasts
How it was run: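 ICAM-1 levels measured by ELISA after 24 h chemical treatment of bronchial epithelial cell/dermal fibroblast co-cultures, read against DMSO baseline. Overt cytotoxicity checked in parallel cultures by sulforhodamine B staining.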

[6] = read-out: Interleukin-8 (IL8), CXCL8 (gene 3576); test: BSK_MyoF_IL8: BioMAP Diversity Plus: MyoF Assay for Interleukin-8 (IL8) Biomarker Activity (AID 2284261); conditions: primary human lung fibroblasts
How it was run: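 DMSO-normalised, upward-fitted IL-8 ELISA signal; human lung fibroblasts, 24 h chemical treatment.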

CD90, THY1 (gene 7070) = test: BSK_BF4T_CD90: BioMAP Diversity Plus: BF4T Assay for CD90 Biomarker Activity (AID 2284262); conditions: primary human bronchial epithelial cells with fibroblasts
How it was run: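 CD90 levels by ELISA after 24 h treatment of human bronchial epithelial cell/dermal fibroblast cultures, analysed versus DMSO. Overt cytotoxicity checked in parallel cultures by sulforhodamine B staining.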

[7] = read-out: Interleukin-8 (IL8), CXCL8 (gene 3576); test: BSK_BF4T_IL8: BioMAP Diversity Plus: BF4T Assay for Interleukin-8 (IL8) Biomarker Activity (AID 2284263); conditions: primary human bronchial epithelial cells with fibroblasts
How it was run: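 Human bronchial epithelial cells with dermal fibroblasts co-culture; IL-8 measured by ELISA 24 hours after dosing, fitted vs DMSO. Cytotoxicity tracked in parallel cultures by SRB total-protein staining.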

[8] = read-out: Interleukin-1 alpha (IL1a), IL1A (gene 3552); test: BSK_BF4T_IL1a: BioMAP Diversity Plus: BF4T Assay for Interleukin-1 alpha (IL1a) Biomarker Activity (AID 2284264); conditions: primary human bronchial epithelial cells with fibroblasts
How it was run: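 ELISA read-out of IL-1α from bronchial epithelial cell/dermal fibroblast co-cultures 24 h after compound addition. Increases scored against DMSO negative control. Cytotoxicity monitored by sulforhodamine B staining of parallel cultures.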

Measured: AC50

FC(F)(F)C(F)(F)C(F)(F)C(F)(F)C(F)(F)C(F)(F)I
active: [2] 38.6 µM and 22.2 µM
inactive: all other assays above

O=C(Cl)C(F)(F)C(F)(F)C(F)(F)C(=O)Cl
inactive: all assays above

FC(F)C(F)(F)COCC1CO1 (stereo unspecified)
inactive: all assays above

FC(F)=C(F)C(F)(F)C(F)(F)C(F)(F)C(F)(F)C(F)(F)C(F)(F)F
inactive: all assays above

OCCC(F)(F)C(F)(F)C(F)(F)C(F)(F)F
inactive: all assays above

NCC(F)(F)C(F)(F)C(F)(F)C(F)(F)F
inactive: all assays above

O=S(=O)(O)CCC(F)(F)C(F)(F)C(F)(F)C(F)(F)C(F)(F)C(F)(F)F
inactive: all assays above

FC(F)(F)COC(OCC(F)(F)F)OCC(F)(F)F
inactive: all assays above

OC(O)(C(F)C(O)(O)C(F)(F)F)C(F)(F)F
inactive: all assays above

OCc1c[nH]c2ccccc12
inactive: [2] | [6]

C[Si](C)(C)C(F)(F)C(F)(F)C(F)(F)F
inactive: all assays above

S=P(N1CC1)(N1CC1)N1CC1
inactive: [2] | [6]

Cc1cccc(O)c1C
inactive: [2] | [6]
